# Experimental data from the supplement of paper PMC10646978.
# ± gives the standard deviation.
# Key:
# Settings in all cases: modulator concentration 10 µM
# [1] = test system: RAW-Dual (murine macrophage reporter line); assay: NF-kB reporter (SEAP) activity fold change vs agonist alone; higher = enhanced NF-kB activity
# How it was run: (§1)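 Overnight stimulation with a PRR agonist followed pre-incubation for 1 hour at 37 °C with compound at 10 μM final. This was done in RAW-Dual murine macrophage reporter cells seeded at 50 000 per well in 384-well plates. NF-κB (SEAP, QUANTI-Blue absorbance at 620 nm) and IRF (Lucia luciferase, QUANTI-Luc luminescence) were read from the supernatant. Each reporter's fold change relative to the mean agonist-only control on the same plate was averaged over replicate plates.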
# [2] = test system: RAW-Dual (murine macrophage reporter line); assay: IRF reporter (Lucia luciferase) activity fold change vs agonist alone; higher = enhanced IRF activity
# How it was run: as §1
# [3] = test system: RAW-Dual (murine macrophage reporter line); assay: viability score (confluency relative to resting cells, overnight) (fraction); higher = more viable, active = viable (0.7 or more)
# How it was run: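 In 384-well plates, RAW-Dual macrophages received compound at a final 10 μM overnight. Two confluency masks were then made with IncuCyte software from IncuCyte images of all imaged wells. The viability score is defined as confluency relative to resting cells. Passing the cutoff required both masks to lie above 70% of resting cells.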
# [4] = agonist: CpG ODN 1826 0.5 ug/mL
Compound,"NF-kB reporter [1, 4]",NF-kB reporter ([1]; agonist: LPS 0.1 ug/mL),NF-kB reporter ([1]; agonist: MPLA […]),IRF reporter ([2]; agonist: 3'3'-cGAMP 10 ug/mL),IRF reporter ([2]; agonist: LPS 0.1 ug/mL),IRF reporter ([2]; agonist: MPLA […]),viability score [3]
COC(=O)C1C2C(=O)N(c3ccccc3)C(=O)C12c1ccc(Cl)cc1 (stereo unspecified),1.1 ± 0.094,1.11 ± 0.09,1.01 ± 0.037,1.01 ± 0.04,1.03 ± 0.055,1.08 ± 0.11,1 (active)
CCCCCn1c(=O)c(C(=O)NCc2cccnc2)c(O)c2ccccc21,1.13 ± 0.086,1.25 ± 0.085,0.997 ± 0.062,1.02 ± 0.04,1.31 ± 0.087,1.34 ± 0.12,0.989 (active)
O=C(CCCN1CCC(n2c(=O)[nH]c3ccccc32)CC1)c1ccc(F)cc1 [Prestw-484],0.641 ± 0.18,1.11 ± 0.096,1.02 ± 0.097,0.851 ± 0.035,1.1 ± 0.12,1.33 ± 0.14,1 (active)
CN(C)CCC(=O)c1ccccc1,0.736 ± 0.06,0.28 ± 0.032,0.33 ± 0.018,0.155 ± 0.054,0.134 ± 0.0059,0.09 ± 0.0096,0.463 (inactive)
COc1ccc(CCNCc2ccc3ccccc3c2)cc1,0.853 ± 0.068,0.755 ± 0.051,1.65 ± 0.11,0.88 ± 0.06,0.98 ± 0.13,2.58 ± 0.29,0.123 (inactive)
O=C1NC(=O)N(c2ccccc2F)C(=O)C1=Cc1cc(Cl)ccc1OCc1ccc([N+](=O)[O-])cc1,0.892 ± 0.071,1.05 ± 0.078,0.744 ± 0.045,0.741 ± 0.018,0.972 ± 0.087,0.855 ± 0.16,1.01 (active)
CC(=O)C1CCC2C3CCC4CC(O)CCC4(C)C3CCC12C (stereo unspecified),1.17 ± 0.28,1.16 ± 0.097,1.02 ± 0.079,0.858 ± 0.034,1.2 ± 0.19,1.38 ± 0.13,0.985 (active)
Cc1c(NC=C2C(=O)NC(=O)NC2=O)c(=O)n(-c2ccccc2)n1C,0.967 ± 0.077,1.08 ± 0.074,0.957 ± 0.06,1.01 ± 0.029,1.45 ± 0.2,1.08 ± 0.069,1.02 (active)
COC12CC(COC(=O)c3cncc(Br)c3)CN(C)C1Cc1cn(C)c3cccc2c13 (stereo unspecified),1.02 ± 0.11,1.01 ± 0.078,1.03 ± 0.13,0.905 ± 0.065,1.16 ± 0.11,1.19 ± 0.16,1.04 (active)
CC12CCC3C(CCC4CC(O)CCC43C)C1CCC2=O (stereo unspecified),0.888 ± 0.066,1.04 ± 0.051,0.98 ± 0.021,0.949 ± 0.1,0.985 ± 0.033,0.972 ± 0.11,1.01 (active)
COc1cc2c(cc1OC)C1C(=O)c3ccc4c(c3OC1CO2)CC(C(C)C)O4 (stereo unspecified),1.11 ± 0.19,1.48 ± 0.12,2.31 ± 0.18,0.857 ± 0.06,1.89 ± 0.32,2.1 ± 0.4,0.976 (active)
CCNc1nc(Cl)nc(NC(C)C)n1,1.25 ± 0.097,0.873 ± 0.082,1.01 ± 0.094,1.01 ± 0.032,1.33 ± 0.21,1.49 ± 0.25,1.03 (active)
CCC1CN2CCC1CC2C(O)c1ccnc2ccc(OC)cc12 (stereo unspecified),1.05 ± 0.25,1.16 ± 0.066,1.1 ± 0.08,0.565 ± 0.021,1.21 ± 0.17,1.33 ± 0.26,0.983 (active)
